# Hit rate of the full screen: of about 320,000 compounds, about 2,100 (0.66%) were called active. About 53% were inconclusive and are not listed. Calls come from the whole dose curve; as a rule, active = well fitted inhibition curve with a large enough effect in the signal ratio, with a control signal flat (not every such curve was filed as active); inconclusive = small, poorly fitted or top-dose-only effect, or effect the other way, or a change in a side signal; inactive = flat fitted curve, though single readings scatter; the % refers to the signal ratio. This excerpt belongs to a sample that is enriched for actives.
# Test: qHTS Assay for Lipid Storage Modulators in Drosophila S3 Cells;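 for cell number change: cells counted by Cell Tracker Red CMTPX staining in the red channel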; for lipid storage change, negative = inhibition: % is set by controls: 0 for no effect and ±100 for the full control effect
# Settings: BODIPY lipid droplet fluorescence, 18-24 h, cells fed with added oleic acid; cell number change: measured here: cell count max response; series mostly up to 46.1 µM; lipid storage change, negative = inhibition: at the top concentration
# Summary of the method: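 Drosophila S3 cells got compounds at several concentrations plus oleic acid (400 uM solution). Laser-scanning cytometry with 488 nm excitation read lipid droplets at 500-530 nm and cells at 575-640 nm. Percent activity was relative to 20 uM Triacsin C.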
# Potency is the fitted concentration of half-maximal effect.
SMILES,"lipid storage change, negative = inhibition",cell number change [%],Potency,outcome
CCOC(=O)c1ccc(NC(=O)c2nc[nH]c2C(=O)N2CCc3ccccc3C2)cc1,13.6% (inactive),9.14,,
COc1ccccc1-n1c(-c2ccc(F)cc2)coc1=O,8.23% (inactive),9.35,,
CC(C)(C)OC(=O)NC(Cc1ccccc1)C(=O)NCCCC(=O)O (stereo not given),-11.2% (inactive),-14.4,,
COc1cccc(C2CC(C(F)(F)F)n3ncc(C(=O)O)c3N2)c1 (stereo not given),7.32% (inactive),-3.05,,
CNc1ccc(Oc2c(F)c(F)nc(F)c2F)cc1,5.56% (inactive),-27.7,,
Cc1cccc(NC(=O)c2cccc(N3C(=O)C4C5C=CC(C6CC56)C4C3=O)c2)c1 (stereo not given),,-23.8,1.3 µM (active),
O=C(COC(=O)C1CC2C=CC1C2)NCc1ccccc1Cl (stereo not given),10.6% (inactive),9.83,,
O=[N+]([O-])c1cc2c(cc1Br)CCN2,,-0.505,,inactive
CCOC(=O)Cc1nnc(NC(=O)CSc2ccc(C)cc2)s1,-0.984% (inactive),10.4,,
COc1ccc(NC(C)=[N+](C)CCNS(=O)(=O)c2ccc(Cl)cc2)cc1,,,,inactive
Cc1ccc2ncnc(Nc3ccccc3)c2c1,8.18% (inactive),-8.5,,
COc1ccc(S(=O)(=O)Nc2ccccc2N2CCOCC2)cc1[N+](=O)[O-],-24.1% (inactive),0.857,,
COc1ccc(C)cc1NS(=O)(=O)c1ccc2c(c1)N(C)CCO2,,6.6,20.6 µM (active),
CCS(=O)(=O)c1ccc2oc(Nc3ccc(C(C)C)cc3)nc2c1,-3.92% (inactive),2.93,,
Cc1ccc(S(=O)(=O)c2nnn(-c3cccc(F)c3)c2N)cc1,1.42% (inactive),-21.1,,
CC1CC(C)CN(S(=O)(=O)c2ccc(NC(=O)CN3C(=O)NC(C)(c4ccccc4)C3=O)cc2)C1 (stereo not given),,3.59,,inactive
Cc1cccc(NC(=O)C2CC(=O)n3cnnc3S2)c1 (stereo not given),,-1.17,13 µM (active),
CCNCc1cc(Br)c(OCC(=O)Nc2ccccc2)c(OC)c1,7.44% (inactive),1.4,,
Cc1ccc(N(CC(=O)NC2CCCCC2)S(=O)(=O)c2c(C)nn(C)c2C)cc1,,5.73,,inactive
CC(=O)c1c(C)[nH]c(C(=O)Nc2nc(C)cs2)c1C,-4.83% (inactive),-7.81,,
Cc1ccccc1CCNC(=O)C1CCCN(c2cnccn2)C1 (stereo not given),,-4.78,,inactive
O=C(Cn1cnc2ccccc2c1=O)NCCC(=O)Nc1ccc(F)cc1,-9.21% (inactive),20.1,,

SMILES,"lipid storage change, negative = inhibition",cell number change [%],Potency,outcome
CC(=O)N1CC(C)Sc2ccc(S(=O)(=O)NCCc3ccc(C)cc3)cc21 (stereo not given),,-15.2,6.51 µM (active),
CC1=C(C(=O)N(C)C)C(c2ccc(Cl)c(Cl)c2)NC(=O)N1 (stereo not given),,-24.5,3.66 µM (active),
CCOCCCNC(=O)c1cc2c(=O)n3cccc(C)c3nc2s1,15.3% (inactive),22,,
Cc1cccc(C)c1NC(=O)Cn1c(=O)n(CCCC(=O)NC2CCN(Cc3ccccc3)CC2)c(=O)c2ccccc21,,-10.3,4.11 µM (active),
COc1ccc(CN(Cc2ccc(OC)cc2)S(=O)(=O)c2ccc(-n3cnnn3)c(C)c2)cc1,-11.8% (inactive),-0.43,,
COCCn1c(=O)[nH]c(=O)c2c(C(F)(F)F)cc(-c3cccs3)nc21,7.94% (inactive),6.31,,
COc1ccc(C(=O)CN2CCN(c3ccc(Cl)cc3)CC2)cc1OC,,16.9,,inactive
O=S(=O)(c1ccccc1)n1ccc2ccccc21,,-15.8,,inactive
CC(=O)c1c(C)nn(-c2ccccc2)c1C,,16.2,,inactive
O=C(CC1C(=O)NCCN1Cc1c(F)cccc1Cl)NCCCn1ccnc1 (stereo not given),8.58% (inactive),8.35,,
CC(=O)Nc1cccc(C(=O)NC(C)c2ccc(S(N)(=O)=O)cc2)c1 (stereo not given),,21.3,1.64 µM (active),
CCN(CC)CCNC(=O)CCc1n[nH]c(=O)c2ccccc12,-5.8% (inactive),-11.1,,
CCC(=O)Nc1ccc(/C=C(\C(C)=O)C(=O)c2ccccc2)cc1,-21.8% (inactive),-16.8,,
Cc1ccc(NC(=O)Cn2nc(-c3ccccc3)nc2-c2ccccc2)c(C)c1,,-8.2,,inactive
Cc1nc(CS(=O)c2ccc(Cl)cc2)cc(N2CCOCC2)n1 (stereo not given),-9.48% (inactive),-22.4,,
Cc1cc(C)c(NC(=O)CS(=O)CC(=O)NCC2CCCO2)c(C)c1 (stereo not given),4.71% (inactive),3.77,,
O=C(CCCCC(=O)NCCCc1ccccc1)NCCCc1ccccc1,,-16.3,20.6 µM (active),
CC(C)CC(OC(=O)c1nsc(Cl)c1Cl)C(=O)NCc1cccs1 (stereo not given),0.592% (inactive),-3.42,,
O=C1CC(N2CCN(c3ccccc3)CC2)C(=O)N1CCc1ccccc1 (stereo not given),11.9% (inactive),0.673,,
CC1CN(C/C(=N\O)C23CC4CC(CC(C4)C2)C3)CC(C)O1 (stereo not given),-1.17% (inactive),-15.5,,
Cc1c(CC(=O)O)c(=O)oc2cc3c(cc12)CCC(C)(C)O3,0.884% (inactive),4.46,,
